The source of these data is publication PMC4336329 (PLoS ONE, 2015).

Hit rate of the full screen: of about 310,000 compounds, about 14,000 (4.5%) showed an effect of 50% or more. The effect is printed as a negative number. The sample as a whole holds a higher share of strong results than the screen did.
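Further: peak tail current of the secondary pulse compared with the same well before compound.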

The target in the assay is human ether-à-go-go-related gene (hERG) potassium channel (human, UniProt Q12809). The assay can be described thus: primary screen, population patch clamp on CHO cells stably expressing hERG; higher = less effect of the substance.
Chain of human ether-à-go-go-related gene (hERG) potassium channel (Q12809 whole entry, looked up): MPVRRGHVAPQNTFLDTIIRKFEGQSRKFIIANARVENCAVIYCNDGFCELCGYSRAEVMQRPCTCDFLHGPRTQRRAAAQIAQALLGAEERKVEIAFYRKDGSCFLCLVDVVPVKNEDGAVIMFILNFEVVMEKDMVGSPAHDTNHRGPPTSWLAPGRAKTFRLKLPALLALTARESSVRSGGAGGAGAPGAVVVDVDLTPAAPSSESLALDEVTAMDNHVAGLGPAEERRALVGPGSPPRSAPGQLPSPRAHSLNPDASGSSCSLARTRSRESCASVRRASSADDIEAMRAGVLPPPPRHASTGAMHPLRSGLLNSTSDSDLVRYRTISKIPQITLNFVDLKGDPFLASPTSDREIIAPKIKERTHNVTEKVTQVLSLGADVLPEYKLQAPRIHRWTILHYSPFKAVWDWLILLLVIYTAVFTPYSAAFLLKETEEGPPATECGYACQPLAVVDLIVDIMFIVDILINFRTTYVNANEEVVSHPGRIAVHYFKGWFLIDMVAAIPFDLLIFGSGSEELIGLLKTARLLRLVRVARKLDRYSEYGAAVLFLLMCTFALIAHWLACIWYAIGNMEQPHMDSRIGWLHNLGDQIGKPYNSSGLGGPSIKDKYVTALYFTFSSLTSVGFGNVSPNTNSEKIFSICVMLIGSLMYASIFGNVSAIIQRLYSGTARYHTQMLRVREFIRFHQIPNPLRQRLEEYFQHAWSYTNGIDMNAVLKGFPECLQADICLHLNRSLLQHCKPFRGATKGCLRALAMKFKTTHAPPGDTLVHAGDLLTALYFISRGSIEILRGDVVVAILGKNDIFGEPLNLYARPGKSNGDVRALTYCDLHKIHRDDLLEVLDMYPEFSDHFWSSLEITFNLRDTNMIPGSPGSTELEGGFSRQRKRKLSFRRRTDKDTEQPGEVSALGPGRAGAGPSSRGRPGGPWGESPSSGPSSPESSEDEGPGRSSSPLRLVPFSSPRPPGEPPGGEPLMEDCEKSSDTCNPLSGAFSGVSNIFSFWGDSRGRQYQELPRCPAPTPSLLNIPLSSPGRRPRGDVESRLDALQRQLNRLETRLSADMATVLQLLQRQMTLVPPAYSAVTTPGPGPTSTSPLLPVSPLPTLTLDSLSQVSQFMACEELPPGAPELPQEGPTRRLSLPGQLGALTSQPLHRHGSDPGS
Consider `COC(=O)CCC(=O)Nc1ccccc1C(N)=O`, for which the “hERG current change (%, negative = inhibition) at 10uM” value was 23.1%.
For the compound `CCCCCCN1CCN(c2ccc(Cl)cc2)CC1`, the “hERG current change (%, negative = inhibition) at 10uM” value is -66.9%.
In the case of `COc1ccc(-n2nc(C(=O)NCC3CCCO3)c3ccccc3c2=O)cc1` (stereo not drawn), the “hERG current change (%, negative = inhibition) at 10uM” value was 31.7%.
In the case of `CC(CCN1CCN=C1Nc1ccccc1)c1ccccc1` (stereo not drawn), the “hERG current change (%, negative = inhibition) at 10uM” value is listed as -33.8%.
Turning to `COc1ccc(-c2nc3cccc(C)n3c2NCC2CCCO2)cc1O.Cl` (stereo not drawn), the “hERG current change (%, negative = inhibition) at 10uM” value is on record as -5.6%.
To `O=C(Nc1nccs1)c1ccc(S(=O)(=O)N2CCCCC2)cc1` belongs 3.29%.
To `CSc1ccccc1NS(=O)(=O)c1cccc2nonc12` belongs 1.51%; to `CCOC(=O)c1cc2c(=O)n3ccccc3nc2n(CCCOC)c1=NC(=O)c1cccnc1`, -68%; to `Cc1ccccc1NC(=O)CCN1CCN(C/C=C/c2ccccc2)CC1`, -78.9%.
Under `CCN1C(=O)c2ccccc2Sc2ccc(C(=O)NCCN3CCOCC3)cc21` stands -5.49%; under `O=C(Cc1ccccc1[N+](=O)[O-])NCc1ccncc1`, 6.57%.
In the case of `Cc1ccc(C)c(COc2coc(CN3CCN(C(=O)c4ccco4)CC3)cc2=O)c1`, the “hERG current change (%, negative = inhibition) at 10uM” value was -100%.
For the compound `Brc1ccc(CSc2nnc(-c3ccccn3)n2Cc2ccco2)cc1`, the “hERG current change (%, negative = inhibition) at 10uM” value turned out to be -16.8%.
Under `COc1ccc(CNCCc2ccc(Cl)cc2)cc1OCc1ccccc1` stands -75.6%; under `COc1ccccc1N1CCN(c2nc(C)nc3c2oc2ccccc23)CC1.Cl`, -1.5%.
To `CSc1ccc(NC(=O)N2CCC(C(=O)c3ccc(F)cc3)CC2)cc1` belongs -40.9%; to `CC1CCC(NC(=O)c2nn(C)c3c2CSc2ccccc2-3)CC1` (stereo not drawn), 3.11%.
For `COc1cccc(NC(=S)NCc2cccnc2)c1`, the “hERG current change (%, negative = inhibition) at 10uM” value is listed as 8.76%.
In the case of `O=C(Nc1cccc(F)c1)C1CCN(C(=O)c2ccc(Br)cc2)CC1`, the “hERG current change (%, negative = inhibition) at 10uM” value was -65.1%.
To `CC(=O)N1CCN(C(=O)c2cc(=O)c3ccccc3o2)CC1` belongs 26.2%; to `Cc1cccc(OCC(=O)Nc2cc(C)ccc2O)c1`, 12.4%.
For `COC(=O)c1cccc(NCN2C(=O)c3ccccc3C2=O)c1`, the “hERG current change (%, negative = inhibition) at 10uM” value is on record as 1.11%.
Regarding `CCOc1cc(CNc2ncn[nH]2)ccc1OCC(=O)NC(C)(C)C`, the “hERG current change (%, negative = inhibition) at 10uM” value is on record as 5.22%.
On to `Cc1nc(SCC(=O)N2CCN(C(=O)c3ccco3)CC2)c2c(C)c(C)sc2n1`, for which the “hERG current change (%, negative = inhibition) at 10uM” value is recorded as -66.8%.
As to `CCN(CC)C(=O)c1csc(Nc2cccc3ccccc23)n1`, the “hERG current change (%, negative = inhibition) at 10uM” value stood at -16.9%.
As to `COc1ccc(OCC(=O)N2CCN(S(=O)(=O)c3ccccc3[N+](=O)[O-])CC2)cc1`, the “hERG current change (%, negative = inhibition) at 10uM” value was -31.2%.
Turning to `CCOC(=O)C1=C(C)OC(N)=C(C#N)C1c1cc2ccccc2nc1N1CCCCC1` (stereo not drawn), the “hERG current change (%, negative = inhibition) at 10uM” value is 6.3%.
Regarding `Oc1ccc(-c2csc(-c3c[nH]c4ccccc34)n2)c(O)c1`, the “hERG current change (%, negative = inhibition) at 10uM” value turned out to be 5.01%.
Take `O=C(c1cc([N+](=O)[O-])cc([N+](=O)[O-])c1)N1CCN(Cc2ccc3c(c2)OCO3)CC1`: the “hERG current change (%, negative = inhibition) at 10uM” value is given as -58.2%.
To `COc1ccc(CC2(CO)CCN(C(C)Cc3ccc(Cl)cc3)CC2)cc1` (stereo not drawn) belongs -80.4%.
`Cc1cc(=O)oc2c(C)c(OCC(=O)N(C)C)ccc12`: the “hERG current change (%, negative = inhibition) at 10uM” value is on record as 9.8%.
As for `O=C(O)CCC1(c2ccccc2)NC(=O)NC1=O` (stereo not drawn), the “hERG current change (%, negative = inhibition) at 10uM” value is 2.53%.
Turning to `COc1ccc(CC2(CO)CCN(Cc3cnn(-c4ccccc4)c3)CC2)cc1`, the “hERG current change (%, negative = inhibition) at 10uM” value was -77.6%.
Consider `COC(=O)c1c(NC(=O)CCS(=O)(=O)c2ccccc2)sc2c1CCN(C)C2.Cl`, for which the “hERG current change (%, negative = inhibition) at 10uM” value is recorded as -48%.
In the case of `COc1ccc(-c2nnnn2C(C)C)cc1`, the “hERG current change (%, negative = inhibition) at 10uM” value was found to be -0.893%.
To `COc1ccc(C(=O)NCc2nnc(SCC(=O)Nc3nnc(C)s3)o2)cc1` belongs 14.5%.
With `COc1ccc2c(C)c(CC(=O)N3C[C@H]4C[C@@H](C3)c3cccc(=O)n3C4)c(=O)oc2c1`, the “hERG current change (%, negative = inhibition) at 10uM” value is given as -32.4%.
As for `COc1cccc2c(Cl)c(CCCl)c(C)nc12`, the “hERG current change (%, negative = inhibition) at 10uM” value is on record as 10.2%.
Regarding `O=C(c1ccc(-n2cncn2)c([N+](=O)[O-])c1)N1CCN(S(=O)(=O)c2ccccc2F)CC1`, the “hERG current change (%, negative = inhibition) at 10uM” value was -45.1%.
As for `c1cc(CNCCc2ccc3c(c2)OCO3)ccn1`, the “hERG current change (%, negative = inhibition) at 10uM” value stood at 18.3%.
`COC(=O)c1c(NC(=O)C2CCCCC2)sc2c1CCN(C(C)C)C2.Cl`: the “hERG current change (%, negative = inhibition) at 10uM” value is recorded as -16.5%.
Take `O=C(COc1ccccc1)N1CCN(c2ncccn2)CC1`: the “hERG current change (%, negative = inhibition) at 10uM” value is listed as 10.5%.
Under `CC1=C(C)CC(C(=O)NNC(=O)c2cccc(Cl)c2)C(C(=O)O)C1` (stereo not drawn) stands 12.3%; under `COc1cccc(CN(C)C(=O)c2ccc(OCC(=O)Nc3cccc(C(F)(F)F)c3)c(OC)c2)c1`, -26.2%; under `Nc1nnnn1/N=C/c1cccs1`, 3.28%.
`C=CCN(CC(=O)NCc1ccc(F)cc1)C(=O)c1csnn1`: the “hERG current change (%, negative = inhibition) at 10uM” value was -18.2%.
To `COc1ccc(NC(=O)c2ccc(Cl)nc2)cc1S(=O)(=O)N1CCOCC1` belongs -10.5%; to `CNCc1ccccc1OCc1ccccc1F.Cl`, -4.37%; to `CCN(CC)c1ccc(C(=O)NC(=S)Nc2cc(S(=O)(=O)N3CCOCC3)ccc2-n2cncn2)cc1`, -7.1%.
Under `O=C(CN1C(=O)/C(=C\c2ccc(C(F)(F)F)cc2)Sc2ccccc21)NCc1ccco1` stands -5.39%.
Consider `NS(=O)(=O)c1ccc2nc(NC(=O)CS(=O)(=O)c3ccccc3)sc2c1`, for which the “hERG current change (%, negative = inhibition) at 10uM” value amounted to 26.8%.
`CCSc1ncnc2c(C#N)c3n(c12)CCCCC3`: the “hERG current change (%, negative = inhibition) at 10uM” value worked out at -23.8%.
Under `CC(=O)N1CCc2c(sc(NC(=O)CS(=O)(=O)c3ccc(F)cc3)c2C(N)=O)C1` stands 15.7%; under `O=C(COc1ccc(Cl)cc1)N1CCN(c2ncccn2)CC1`, -9.42%; under `Cc1oc2c(c1C(=O)NCc1cccnc1)C(=O)c1ccccc1C2=O`, -47%.
To `COc1ccc(NC(=O)CN(C)CC(=O)Nc2sc3c(c2C#N)CCC3)cc1` belongs 0.0459%.
`C/C=C/c1ccc(OCCN2C(=O)NC(C)(C)C2=O)c(OC)c1`: the “hERG current change (%, negative = inhibition) at 10uM” value is given as 6.58%.
Consider `COc1ccc(C2c3c(ncn(CCCN4CCOCC4)c3=N)Oc3ccc4ccccc4c32)cc1OC` (stereo not drawn), for which the “hERG current change (%, negative = inhibition) at 10uM” value is given as -51.3%.
Regarding `Cc1ccc(N(C(=O)C2CCC(=O)N2)C2(C(=O)NC3CCCC3)CCCCC2)cc1` (stereo not drawn), the “hERG current change (%, negative = inhibition) at 10uM” value is listed as 0.218%.
On to `COC(=O)[C@@]1(Cc2ccc(OC)cc2)[C@H]2c3cc(C(=O)N(C)C)n(CCc4ccc(OC)c(Br)c4)c3C[C@H]2CN1C(=O)c1ccccc1`, for which the “hERG current change (%, negative = inhibition) at 10uM” value was 11.4%.
